Whole data set: some 35,000 sequences, median “fluorescence intensity (a.u.)” near 10,000, cut for the highest 2% near 52,000. The full list was thinned out, with the highest values kept by preference.

The target in the experiment is T1, OsWOX13 (Oryza sativa, UniProt Q5QMM3 1-267).
T1 sequence: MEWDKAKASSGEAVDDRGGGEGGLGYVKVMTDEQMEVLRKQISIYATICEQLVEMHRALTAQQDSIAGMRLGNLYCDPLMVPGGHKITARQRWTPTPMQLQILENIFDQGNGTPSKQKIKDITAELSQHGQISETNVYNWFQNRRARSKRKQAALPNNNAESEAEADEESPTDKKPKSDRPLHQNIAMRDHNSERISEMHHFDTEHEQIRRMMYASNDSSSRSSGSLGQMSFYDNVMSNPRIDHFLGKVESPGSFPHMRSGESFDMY
Description: protein-binding microarray (RPBM); PBS, 2% BSA, 51.3 ng/ul salmon testes DNA, 50 uM zinc acetate, 200 nM TF, 25 C, 1 h; high values mean tight binding. The settings on record: protein: recombinant; tags: N-terminal polyhistidine and DsRed monomer fusion (pET32a); label: CyDye5-dUTP incorporated in the synthesized complementary strand; 3' TTTTT single-stranded linker to array surface; dsDNA, one strand shown. The essentials: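 Transcription factors were each fused at the N-terminus to a polyhistidine tag plus DsRed and expressed in E. coli BL21-CodonPlus before Ni–NTA purification. Binding to a double-stranded custom Agilent array was carried out with 200 nM protein at 25 °C for 1 h in PBS, 2% BSA, salmon testes DNA and 50 µM zinc acetate. The binding signal is per-feature fluorescence intensity, in arbitrary units, on an Axon 4000B scanner.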
With “CAAACTAATAATTTGGCTTTTGGCTTCTGCTGAAGCAAGTCGGAGTCACCTAGTGCAG”, the binding signal is 4830 fluorescence intensity (a.u.).

Regarding “CTGATTTAAATTGAAAGCAACCGTCTTTTGATTTGTGTAGCGGAGTCACCTAGTGCAG”, the binding signal is 57100 fluorescence intensity (a.u.).

As for “TGAAATTATTAGCAGGGTTTTAAATCTTCTGTTATAGCTGCGGAGTCACCTAGTGCAG”, the binding signal is 4040 fluorescence intensity (a.u.).

Take “CTGATTGGTTAGTAAGAGAATGTTGGTGGTGAAGTTGTTACGGAGTCACCTAGTGCAG”: the binding signal was 29900 fluorescence intensity (a.u.).

As for “AAGATAATGATGTAGACACGCAATCTGCGCGGGCCCACCACGGAGTCACCTAGTGCAG”, the binding signal is 6040 fluorescence intensity (a.u.).

As for “AATCAGCTCTAAATTTAAATTGTGGCTGATAAATACGAGTCGGAGTCACCTAGTGCAG”, the binding signal was 4450 fluorescence intensity (a.u.).

In the case of “TTTGCCACTAATTAATCTACTAATGGCTTATGATAGTCATCGGAGTCACCTAGTGCAG”, the binding signal was 10700 fluorescence intensity (a.u.).

With “TATTAAGTCTAATTAATCCATGATTAGCCTATGTGATGCTCGGAGTCACCTAGTGCAG”, the binding signal was 15300 fluorescence intensity (a.u.).

As for “GAGTACAGATGAAATTTGTAGAAATTGGAATGGTCATGTACGGAGTCACCTAGTGCAG”, the binding signal was 3810 fluorescence intensity (a.u.).

Regarding “CCTCATCCCTGATTGTGATTTTCTTTCCACACCACCCGGACGGAGTCACCTAGTGCAG”, the binding signal is 19500 fluorescence intensity (a.u.).

Regarding “ATATAAATTGACTATTAAATATATTGACTATATGTAAATTCGGAGTCACCTAGTGCAG”, the binding signal was 25600 fluorescence intensity (a.u.).

With “ATAATGGCATAATTTAAATTTTACAAAATACTTATGACACCGGAGTCACCTAGTGCAG”, the binding signal is 12600 fluorescence intensity (a.u.).

For the sequence “CGGATTGATCGACGGCGAAGAATGAAGCTCACCAGAATTTCGGAGTCACCTAGTGCAG”, the binding signal was 5290 fluorescence intensity (a.u.).

As to “CTGATGATTCACCCATGATCGATTGCTCGATCCGTTTAAGCGGAGTCACCTAGTGCAG”, the binding signal was 3710 fluorescence intensity (a.u.).

“TTACATGATTATGTTAATTACTACACAATTATAGGGCCTACGGAGTCACCTAGTGCAG”: the binding signal was 42500 fluorescence intensity (a.u.).

Regarding “AATATAAATTAAATTTTATTTGCTAAAATTAATATCATTGCGGAGTCACCTAGTGCAG”, the binding signal is 15000 fluorescence intensity (a.u.).

For the sequence “ATAAAGACTGTTCAATCATGATGAAGCTTTACGTAAGCGGCGGAGTCACCTAGTGCAG”, the binding signal is 34900 fluorescence intensity (a.u.).

“TCTTTGTCAATCTTGTTTGGTTGCTCAAATCTTTTGGTGGCGGAGTCACCTAGTGCAG”: the binding signal was 7260 fluorescence intensity (a.u.).

Turning to “CGTAAACATCTGATGAGTACCTCACATGTTGAACATCTCCCGGAGTCACCTAGTGCAG”, the binding signal was 3900 fluorescence intensity (a.u.).

Regarding “ATATTGAATTATTGATTTGATGAAAATAATTTAGTATTATCGGAGTCACCTAGTGCAG”, the binding signal is 20500 fluorescence intensity (a.u.).

Consider “TTCATTAATCTCCCGGTGATGGATGAACGGGGAAAAGGGCCGGAGTCACCTAGTGCAG”, for which the binding signal was 4280 fluorescence intensity (a.u.).

For “CTCTAATGAATGTGCATGTTATGTTTCCAAATCTCACTAGCGGAGTCACCTAGTGCAG”, the binding signal is 3850 fluorescence intensity (a.u.).

Consider “GATTTAAATTAGATGGAAGGTTGAGAATTAAGCTGATCCTCGGAGTCACCTAGTGCAG”, for which the binding signal is 13600 fluorescence intensity (a.u.).

For “CATGGTGAATTGGTGATTTTATAATGATGCTAAGCTTTGACGGAGTCACCTAGTGCAG”, the binding signal is 4860 fluorescence intensity (a.u.).

In the case of “ATATATATTGATTATATGTTTATTTTGTATGAAGATGTTCCGGAGTCACCTAGTGCAG”, the binding signal is 34900 fluorescence intensity (a.u.).

For “ATTTTGAAGTTCCTGTAAGTTGGACATATCTACTGGTTCCCGGAGTCACCTAGTGCAG”, the binding signal was 65500 fluorescence intensity (a.u.).

“ACACTTGGAGATTGGTAATAGATTACAGAAAGTTGAATGCCGGAGTCACCTAGTGCAG”: the binding signal is 14300 fluorescence intensity (a.u.).

Regarding “TATAATTGATTATTGTGACCTCATGATAGAGACAAGACCACGGAGTCACCTAGTGCAG”, the binding signal is 53500 fluorescence intensity (a.u.).

On to “AGAATGGTGATTAACTATTGGTGTTAATTAATTTGCTGCACGGAGTCACCTAGTGCAG”, for which the binding signal is 31000 fluorescence intensity (a.u.).

For “TGTGATGAATTGAGCGAACCAGCAGGGCTTCGCCGCTCCCCGGAGTCACCTAGTGCAG”, the binding signal was 5470 fluorescence intensity (a.u.).

As to “AGTTATTGATAACATAAGCCTTAAAAGTTCGCCCTAACCTCGGAGTCACCTAGTGCAG”, the binding signal is 4600 fluorescence intensity (a.u.).

Turning to “AATTGAAATAATTGGAAATTTTCATATTTATATATTAAACCGGAGTCACCTAGTGCAG”, the binding signal is 5800 fluorescence intensity (a.u.).

With “GTGACTGATTGACAGTATCAACCATCTAGTGTTAAGATAGCGGAGTCACCTAGTGCAG”, the binding signal is 52800 fluorescence intensity (a.u.).

Turning to “GTATTAATTGGGGTGATTCATGACAACGATGAGATATTAACGGAGTCACCTAGTGCAG”, the binding signal is 32700 fluorescence intensity (a.u.).

Consider “GAGATAGAGATAATAGAAAGATTAAACAAGATTCGATAGACGGAGTCACCTAGTGCAG”, for which the binding signal was 3590 fluorescence intensity (a.u.).

Regarding “GATAATAGATAATAGATAGATTGAAGATTAGGAAAGGGAACGGAGTCACCTAGTGCAG”, the binding signal is 54800 fluorescence intensity (a.u.).

On to “GGTAATTGATTATGCACCTGATCTAGATACATGTACAGCTCGGAGTCACCTAGTGCAG”, for which the binding signal is 61800 fluorescence intensity (a.u.).

For the sequence “GCCGCCACCTTCGCCTTTATAAAGCTTACCTTTGCTACCACGGAGTCACCTAGTGCAG”, the binding signal is 64800 fluorescence intensity (a.u.).

As for “TCTAAATCATTTTAATCATGGTACAGATCTACTGATAATACGGAGTCACCTAGTGCAG”, the binding signal is 7740 fluorescence intensity (a.u.).

On to “ATAAATAGTAATTGACATTAAGAATGGGACCCACACTCTACGGAGTCACCTAGTGCAG”, for which the binding signal is 53000 fluorescence intensity (a.u.).

Turning to “GTAGATAGATGGCACATTGGCAGTGATGGCTGTGTACAGTCGGAGTCACCTAGTGCAG”, the binding signal was 8260 fluorescence intensity (a.u.).

For “TACCTCGCGACTAATTGGGCCTCCACTAACACCTAGATTCCGGAGTCACCTAGTGCAG”, the binding signal is 4340 fluorescence intensity (a.u.).

Values taken from PMC7819943, “Rice protein-binding microarrays: a tool to detect cis-acting elements near promoter regions in rice”.
